L3MBTL1 inh: L3MBTL1 (human) inhibition. AlphaScreen L3MBTL1–H3K9me1 peptide binding. Potency, µM (top dose mostly 57.1 µM), for the others: at the top dose activity, negative = inhibition, usual class: inhibitors. hit rate 0.66% among 230,000. AID 485360; also: % is scaled to controls: 0 for no effect and ±100 for the full control effect; nearly all actives have a fitted effect of over 60% in size
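L3MBTL1 50 nM + b-AHA-H3(1-15)K9me1 75 nM, 30 min RT; compound added, 30 min RT; streptavidin donor/Ni-chelate acceptor beads 10 ug/mL each final, 30 min RT dark; AlphaScreen read.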
G9a block: inhibitors of human histone lysine methyltransferase G9a. G9a H3K9 monomethylation, AlphaScreen, 2 h. Potency, µM (top dose mostly 102 µM), for inactives: at the highest dose activity, negative = inhibition, most hits filed as inhibitors. hit rate 8.8% among 350,000. AID 504332; also: % is scaled to controls: 0 for no effect and ±100 for the full control effect; nearly all actives have a fitted effect of over 75% in size
Target sequence (Q96KQ7 913-1193 limits assumed): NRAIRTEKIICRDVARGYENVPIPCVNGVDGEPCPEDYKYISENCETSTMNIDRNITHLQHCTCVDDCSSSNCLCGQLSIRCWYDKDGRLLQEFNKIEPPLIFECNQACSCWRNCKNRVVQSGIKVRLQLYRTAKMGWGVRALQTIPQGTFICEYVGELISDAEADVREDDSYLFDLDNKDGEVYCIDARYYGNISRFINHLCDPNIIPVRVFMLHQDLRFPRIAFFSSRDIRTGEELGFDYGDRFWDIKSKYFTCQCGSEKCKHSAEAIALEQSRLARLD
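Step 1: enzyme (final 20 nM) with compound, 15 min RT. Step 2: substrate peptide 500 nM and SAM 20 uM, 2 h RT. Step 3: anti-H3K9me1 antibody and AlphaScreen beads, 10 min, then plate read.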
JMJD2A Tudor inh: JMJD2A Tudor domain (human) inhibition. hit rate 4.4% among 390,000. AlphaScreen JMJD2A-Tudor / H3K4me3 peptide binding. Potency, µM (series often up to 114 µM), without a hit: at the top dose activity change, negative = inhibition, most hits filed as inhibitors; also: % is scaled to controls: 0 for no effect and ±100 for the full control effect; nearly all actives have a fitted effect of over 50% in size
HP1b chromo inh: blocks HP1-beta chromodomain binding to methylated histone tails. P83916. Potency, µM (series often up to 114 µM), inactives show at the top dose activity change, negative = inhibition, actives largely listed as inhibitors. hit rate 0.56% among 390,000. AlphaScreen HP1-beta / biotin-H3K9me3 peptide binding. AID 540317; also: nearly all actives have a fitted effect of over 70% in size
Target sequence (P83916 whole entry, looked up): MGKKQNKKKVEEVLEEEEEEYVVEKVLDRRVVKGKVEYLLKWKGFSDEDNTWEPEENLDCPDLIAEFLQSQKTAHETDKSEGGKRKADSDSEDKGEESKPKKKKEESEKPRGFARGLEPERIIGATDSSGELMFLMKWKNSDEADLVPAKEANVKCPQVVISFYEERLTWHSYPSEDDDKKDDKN
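Compound inhibition of the preformed complex between 50 nM HP1-beta and 50 nM biotinylated H3K9me3 peptide was read by AlphaScreen. Buffer was PBS pH 7.4 with 0.01% Tween-20. Incubations ran 30 min at room temperature, with 10 ug/mL donor/acceptor beads.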
Sfp PPTase inh: blocks B. subtilis Sfp PPTase activity | Q9F4F7 | Biochemical Sfp PPTase activity, qHTS | Potency, µM, for inactives: largest response in the series, negative = inhibition, actives largely listed as inhibitors | hit rate 3.5% among 310,000;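 also: the enzyme is Sfp with the accession as filed and its product quenches rhodamine fluorescence; 0% = enzyme reaction without inhibitor and -100% = no enzyme wells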
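Compounds were incubated with enzyme (final 15 nM) for 15 min at room temperature before substrate addition started the reaction. Fluorescence at 525 nm excitation, 598 nm emission was recorded immediately and after 30 minutes.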
BAZ2B block: blocks human BAZ2B; AlphaScreen BAZ2B-H3K14Ac peptide displacement; Potency, µM (doses to about 114 µM), inactives show at the highest dose activity change, negative = inhibition, actives largely listed as inhibitors; hit rate 4.4% among 360,000; AID 504333; also: % is scaled to controls: 0 for no effect and ±100 for the full control effect; nearly all actives have a fitted effect of over 60% in size
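Protein-peptide AlphaScreen: BAZ2B 50 nM, b-H3K14Ac 50 nM, 1x PBS pH 7.4 + 0.01% Tween-20. Preincubation 30 min RT; cpd 30 min RT (top 110 uM); beads 20 min RT, light-protected.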
Active calls of the source: *; ? = inconclusive; . = no result given; [ ] = dose if it differs, or a comment. A selection: hits, their analogues and other compounds. The true share with any hit is near 12%. Calls follow the shape of the dose curve; as a rule, active = well fitted curve in the direction sought with a large enough effect; inconclusive = small, poorly fitted or top-dose-only effect, or another doubt; inactive = no such curve, though single readings can be large; an effect the other way counts as inactive or inconclusive. Potency is read from the fitted curve at half-maximal effect.

SMILES	L3MBTL1 inh	G9a block	JMJD2A Tudor inh	HP1b chromo inh	Sfp PPTase inh	BAZ2B block
N#C/C(=C\c1ccc(OCc2ccc(Br)cc2)cc1)C(=O)Nc1cccc(C(=O)O)c1	.	?	40µM*	-3%	-3%	56µM*
CC(=O)N1CC[n+]2c(-c3ccc(Cl)cc3)csc21	0%	14µM*	40µM*	16%	?	-33%
CC1CCCCN1C(=O)CSc1nnc(-c2ccccc2O)o1 (stereo not given)	.	?	-14%	25%	11%	2%
CN1CCN(C2=C(Cl)C(=O)N(c3cccc(Cl)c3)C2=O)CC1	-11%	?	18µM*	-7%	-23%	-11%
Cc1ccc2c(=O)c(C(=O)c3ccccc3)cn(CC(=O)NCc3ccccc3)c2n1	.	-15%[59 µM]	6%	38%	.	9%[57.1 µM]
COc1ccccc1C1Nc2cccc3cccc(c23)N1	.	?	50µM*	?	56µM*	50µM*
Cc1ccc(C(=O)Oc2cc(C)[nH]c(=O)c2[N+](=O)[O-])cc1	.	-37%	-7%	45%	-30%	-31%
CCOC(=O)c1ccc(NC(=O)Nc2ccc(F)cc2)cc1	.	-1%	3%	17%	-4%	11%
Oc1ccc2oc3c(c2c1C=NCc1ccncc1)CCCC3	35%	71µM*	-6%	31%	50µM*	70%
COc1ccc(Cl)cc1NC(=O)C(C)Sc1nncn1C (stereo not given)	1%	0%	-5%	18%	14%	-5%
Cc1cccc(-c2nc3c(c(SCC(=O)N4CCOCC4)n2)Cc2c(CO)cnc(C)c2O3)c1	.	45µM*	?	37%	-6%	?
CCOc1ccc(C(=O)/C=C/c2cn(CC(O)CN3CCc4ccccc43)c3ccccc23)cc1 (stereo not given)	.	-27%[59 µM]	?	-5%	.	-26%
NC(=O)c1ccc(SCC(=O)OCC(=O)NC2CCCCCCC2)c([N+](=O)[O-])c1	-2%	?	?	?	.	-23%
O=C(CN1CCN(CCN2C(=O)c3cccc4cccc(c34)C2=O)CC1)c1ccc(F)cc1	-13%	1.6µM*	-26%	31%	-13%	-6%
Fc1cc(F)c2nc(N3CCCC3)sc2c1	.	43%	17%	44%	17%	15%
COc1ccccc1/C=C/C(=O)Nc1nc(N)n(-c2ccccc2)n1	-17%	14%	-16%	42%	30%	56µM*
C=Cc1ccc(Cn2c(SCC(=O)N3CCN(c4ccc(F)cc4)CC3)nc3ccccc32)cc1	.	?	-22%	17%	.	-25%
COc1cccc(N2CCN(C3C(=O)c4ccccc4N3C(C)=O)CC2)c1 (stereo not given)	.	-6%[59 µM]	-19%	21%	.	-37%
NS(=O)(=O)c1ccc(NN=C2CCN(Cc3ccccc3)CC2)c([N+](=O)[O-])c1	-7%	45µM*	-25%	5%	-26%	8%
CCCCn1c(=O)n(CC(=O)Nc2ccc(C)c(Cl)c2)c(=O)c2c1ncn2Cc1ccco1	-6%	25µM*	-4%	22%	?	4%
CCOc1ccc(CNc2ccc(CNc3ncn[nH]3)cc2)cc1	?	-19%	-34%	21%	1%	?
CCC1CCCCN1C(=O)COc1ccccc1NC(C)=O (stereo not given)	.	45µM*	-12%	14%	-14%	-16%
CCCCN1C(=O)C(O)(CC(=O)c2ccc(C(C)(C)C)cc2)c2ccccc21 (stereo not given)	.	-28%[59 µM]	-13%	21%	.	-12%
CCOc1ccc(/C=C/c2nc(C#N)c(N(C)C)o2)cc1	.	-33%[59 µM]	-20%	25%	.	?
O=C(Nc1ccc2oc(-c3cc(Br)ccc3Cl)nc2c1)c1cc2ccccc2o1	.	?	-27%	38%	.	79µM*
SMILES	L3MBTL1 inh	G9a block	JMJD2A Tudor inh	HP1b chromo inh	Sfp PPTase inh	BAZ2B block
C=C(C)C(=O)/C=C/C=C/c1ccccc1	.	.	.	.	15%	.
CC(NC(=O)CSc1n[nH]c(-c2ccccc2Cl)n1)c1nc2ccccc2n1C (stereo not given)	.	-47%[59 µM]	-3%	14%[57 µM]	.	-5%
CCOc1ccc(C(C)(N)C(=O)O)cc1 (stereo not given)	.	?	3.5µM*	6%	-8%	-38%
Cc1oc(-c2ccc(F)cc2)nc1CN(Cc1ccccn1)CC1CCCO1 (stereo not given)	-18%	1%	20µM*	?	0%	-14%
COc1ccc(NC(=S)NNS(=O)(=O)c2ccc3ccccc3c2)c(OC)c1	-1%	.	25µM*	?	7%	?
COc1ccc(CCNC(=O)CCc2c(C)nc3c(c(C)nn3-c3ccc(C)cc3)c2C)c(OC)c1	.	-41%[59 µM]	-15%	27%	.	-4%
CCN1C(=O)/C(=C2\SC(=S)N(CCCOC)C2=O)c2ccccc21	3%	-2%[12.7 µM]	?	?	13%	?
C=CCn1c(C)cc(/C([O-])=C(/C(=S)Nc2ccc(OC(F)F)cc2)[n+]2ccc(N(C)C)cc2)c1C	1%[11.4 µM]	40µM*	?	?	-10%	45µM*
O=C(O)CSC1=NC(=Nc2ccc(Cl)cc2)C2(CCCCC2)N1c1cccc(C(=O)O)c1	8%	4.5µM*	22µM*	?	-13%	?
COCCCNC(=O)c1ccc(Cn2c(=O)c3ccccc3n(CC(=O)Nc3c(C)cccc3C)c2=O)cc1	.	0%[59 µM]	-5%	31%	.	-2%
CCn1c(=O)n(CC)c2cc(N3CCCCC3)c(NC(=O)Nc3ccccc3Cl)cc21	.	?	?	18%	.	-38%
C/C(=N\Nc1nc2c(s1)CCCC2)c1ccc(Cl)cc1	-11%	?	?	-23%	50µM*	45µM*
O=C1CC(c2ccccc2)Sc2ccccc2N1 (stereo not given)	3%	45µM*	-4%	38%	-8%	-2%
CCCCC1CCC(C(=O)Nc2ccc(S(=O)(=O)Nc3nccs3)cc2)CC1 (stereo not given)	.	45µM*	-25%	-5%	9%	-30%
Cc1ncc(CO)c2c1Oc1nc(-c3ccccc3)nc(SCC(=O)N3CCCCC3)c1C2	.	40µM*	?	-4%	-15%	-23%
CCc1ccc(Sc2cc(C(=O)NCCCN3CCC(C)CC3)c3ccccc3n2)cc1	.	-31%[59 µM]	-31%	19%	.	-12%
Oc1ccc2c(c1)c1ccccc1c1ncccc21	.	.	-10%	6%	.	.
C=CCNc1oc(-c2ccc(OC)cc2)nc1C#N	-6%	56µM*	-15%	3%	2%	-5%
Cc1ccc2[nH]c(CSc3nnc(NC(=O)COc4ccccc4Cl)s3)cc(=O)c2c1	.	-40%[59 µM]	-20%	18%[57 µM]	.	-38%
Cc1ccc(C(C[N+](=O)[O-])c2c(N)n(C)c(=O)n(C)c2=O)cc1 (stereo not given)	.	?	-9%	72%	4%	-27%

Source: PubChem (National Center for Advancing Translational Sciences (NCATS))
